The panel holds about 79,000 compounds, 15% with a hit somewhere; the sample as a whole holds those more often. Cut-off read from the data, not from the text of the source: active = growth inhibition above about 70%; inactive = the rest.
Columns and labels:
[1] = NCI Yeast Anticancer Drug Screen. Data for the rad50 strain (AID 155);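 note: 0% = growth of vehicle-only cultures of the same strain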; settings: S. cerevisiae rad50 strain growth inhibition; at 50.0 µM; stronger effect = higher value
In short: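 Cells are treated with compound, grown, and their growth is then scored against vehicle-only cultures of the same repair-deficient yeast strain.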

[2] = NCI Yeast Anticancer Drug Screen. Data for the mec2-1 strain (AID 157); settings: S. cerevisiae mec2-1 strain, at 50.0 µM, stronger effect = higher value
In short: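 Mutant yeast (mec2-1) grown with compound; growth inhibition relative to vehicle control reported.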

[3] = NCI Yeast Anticancer Drug Screen. Data for the sgs1 mgt1 strain (AID 161);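 note: 0% = growth of cultures given vehicle only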; settings: S. cerevisiae sgs1 mgt1 strain, at 50.0 µM, stronger effect = higher value
In short: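 Compounds are added to genetically altered yeast, and growth is compared with cultures given vehicle alone to give percent inhibition.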

[4] = NCI Yeast Anticancer Drug Screen. Data for the cln2 rad14 strain (AID 165);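 note: 0% = growth equal to vehicle treated cultures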; settings: S. cerevisiae cln2 rad14 strain, at 50.0 µM, stronger effect = higher value
In short: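 Readout is yeast growth inhibition versus vehicle-treated controls, using a strain with cln2 and rad14 alterations exposed to compound.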

[5] = NCI Yeast Anticancer Drug Screen. Data for the bub3 strain (AID 167); settings: S. cerevisiae bub3 mutant strain, at 50.0 µM, stronger effect = higher value
In short: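 Part of a panel of yeast mutants defective in DNA damage repair or cell cycle regulation. Each strain is grown with compound, and inhibition is calculated relative to solvent-treated cultures.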

[6] = NCI Yeast Anticancer Drug Screen. Data for the mlh1 rad18 strain (AID 175); settings: S. cerevisiae mlh1 rad18 strain growth inhibition; at 50.0 µM; stronger effect = higher value
In short: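 Genetically defined yeast (DNA repair-deficient) exposed to compounds; growth inhibition determined relative to vehicle.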

Measured: growth inhibition

CC1CC(C)OC(c2ccccc2)O1 (stereo unspecified)
inactive: [1] 19.1% | [2] -1.5% | [3] -2.7% | [4] -20.1% | [5] -5% | [6] 19.7%

CC(O)C1OC(=O)C(O)C1O (stereo unspecified)
inactive: [1] -0.75% | [2] 4.95% | [3] -14.8% | [4] -5.9% | [5] 5.95% | [6] -6.05%

COc1ccc(C2c3cc4c(cc3OC(C)(OC)C2C)OCO4)c(OC)c1OC (stereo unspecified)
inactive: [1] -1.5% | [2] 5.8% | [3] -4.75% | [4] -19% | [5] -3.6% | [6] 22.1%

Cc1ccccc1CN(C)CCCO
inactive: [1] 4.1% | [2] -13% | [3] -16.8% | [4] -16.1% | [5] -3.85% | [6] 1.05%

CCCCCCC(=O)N1SC(NC(=O)OC)=Nc2ccccc21
inactive: [1] 5.55% | [2] 7.3% | [3] 27.6% | [4] 36.5% | [5] 69.7% | [6] 41%

NC(=O)c1ccc(S(=O)(=NS(=O)(=O)c2ccccc2)c2ccc(C(N)=O)cc2)cc1
inactive: [1] 4.2% | [2] -8.4% | [3] -11.8% | [4] -62.8% | [5] -25.6% | [6] -1.6%

N#C/C=C/c1cccc(Cl)c1
inactive: [1] 39.1% | [2] 7.9% | [3] 1.9% | [4] 14.3% | [5] 14.3% | [6] 16.9%

COC(=O)c1ccccc1NC(=O)c1cc(C(=O)O)c(C(=O)Nc2ccccc2C(=O)OC)cc1C(=O)O
inactive: [1] 0.75% | [2] 10.2% | [3] 4.95% | [4] 4.35% | [5] -3.7% | [6] 23.1%

CCCC(C)(C)O
inactive: [1] 2.15% | [2] 9.15% | [3] 22.1% | [4] -21.3% | [5] 10.4% | [6] -3.65%

Cc1cc(-c2cc(C)c(N)cc2S(=O)(=O)O)c(S(=O)(=O)O)cc1N
inactive: [1] -12.3% | [2] -23.4% | [3] -1.2% | [4] -3.2% | [5] 5.8% | [6] 1.15%

CC(=O)CC(=O)NC(C)(C)C
inactive: [1] 16.6% | [2] -33% | [3] -16.4% | [4] -13.2% | [5] 2.85% | [6] 7.7%

Cc1onc2c1c(=O)n(C)c(=O)n2C
inactive: [1] -6.25% | [2] -1.95% | [3] -3.55% | [4] -20.1% | [5] -7.45% | [6] -2.25%

Cn1c(-c2ccc3c(c2)OCO3)cc(=O)c2ccccc21
inactive: [1] -11.2% | [2] -17.6% | [3] -4.9% | [4] -4.55% | [5] 4.85% | [6] 0.6%

Cc1cc(=O)[nH]c(NN2C(Cl)C(=O)C2c2ccc(Cl)cc2)n1 (stereo unspecified)
inactive: [1] 10.6% | [2] 7.45% | [3] 4.2% | [4] -7.9% | [5] 8% | [6] -18.4%

Clc1ccc(N=Cc2ccc(C=Nc3ccc(Cl)cc3)cc2)cc1
inactive: [1] 8% | [2] 9.25% | [3] 24.1% | [4] 21.6% | [5] 15% | [6] 19.9%

COC(=O)/C=C(\C(=O)OC)c1cc(C)c2cc(C(C)C)ccc(C)c1-2
inactive: [1] 4.25% | [2] -22.2% | [3] 13% | [4] 13.8% | [5] -7.5% | [6] 17.9%

CC(C)Cc1cccc(C(C)C)c1NC(=O)CCC(=O)N/N=C1\C(=N/NC(=O)CCC(=O)Nc2c(C(C)C)cccc2C(C)C)C(c2ccc3c(c2)OCO3)Oc2ccccc21 (stereo unspecified)
inactive: [1] 5.2% | [2] -21.6% | [3] -5% | [4] -2.7% | [5] 6.75% | [6] 11.2%

C=C1CC(CCCCC2CC(=C)C(=O)O2)OC1=O (stereo unspecified)
inactive: [1] 1.45% | [2] -15.8% | [3] -8.1% | [4] -104% | [5] -12.7% | [6] -24.6%

S=C(NCCS)Nc1ccccc1
inactive: [1] -0.6% | [2] -11.4% | [3] -2.15% | [4] -46.6% | [5] 41.8% | [6] 13.3%

CC(=O)OC1CCC2(C)C(=CCC3C4CCC(=O)NC4(C)CCC32)C1 (stereo unspecified)
inactive: [1] 43% | [2] -1.8% | [3] 52.7% | [4] -4.95% | [5] 8.4% | [6] 28.9%

CC(=O)Nc1cc(N)ccc1C
inactive: [1] 7.15% | [2] 4.45% | [3] 1.65% | [4] -18.2% | [5] 10.6% | [6] -14.3%

N#Cc1c(O)c(C=O)c(=O)n2c1[nH]c1ccccc12
inactive: [1] -30.6% | [2] -45.5% | [3] -21.7% | [4] -8.15% | [5] 4.05% | [6] -0.05%

CC1=C(C(=O)O)CCc2ccccc21
inactive: [1] 40.7% | [2] -11.5% | [3] 19.9% | [4] 13.7% | [5] 15% | [6] 36.8%

O=C1NCC2(CCN(Cc3ccccc3)CC2)N1c1ccccc1
inactive: [1] 7.6% | [2] 3.05% | [3] 2.4% | [4] 4.85% | [5] -13.1% | [6] 13.7%

O=C(O)c1c(Br)c(Br)c(Br)c(Br)c1C(=O)Nc1ccc(Br)cc1
inactive: [1] 2.25% | [2] -1.3% | [3] 5.8% | [4] -8.6% | [5] 2.75% | [6] 33.2%

Cc1ccc(-c2cs/c(=N\N=C3/CSC(=O)N3Cc3ccccc3)n2-c2ccccc2)cc1
inactive: [1] 41.1% | [2] 22.8% | [3] 12.1% | [4] 0.35% | [5] -2.55% | [6] 40.4%

O=c1[nH]nc(Cc2ccccc2)n1/N=C/c1cccnc1
inactive: [1] 28.8% | [2] 30.9% | [3] 37% | [4] 35.7% | [5] 30.2% | [6] 45.6%

O=C1OCC/C1=C1/NC2CCCCC2NC1=O (stereo unspecified)
inactive: [1] -6.55% | [2] -16.1% | [3] 1.15% | [4] -24.6% | [5] -6.25% | [6] -14.1%

CC(=O)NN
inactive: [1] -5.25% | [2] 0.45% | [3] -0.8% | [4] -1.65% | [5] 11.5% | [6] -16.1%

CC(C)=CCC1=C(OCC(=O)O)C(=O)c2ccccc2C1=O
inactive: [1] 30.9% | [2] 1.45% | [3] 12.8% | [4] -2.7% | [5] 20.1% | [6] 23.1%

CCOC(=O)CNC(=O)C(CCSCc1ccccc1)NC(=O)OCc1ccccc1 (stereo unspecified)
inactive: [1] -2.75% | [2] 6.55% | [3] 0.3% | [4] 28.6% | [5] 4.45% | [6] 15.2%

O=C(N/N=C\c1ccccc1)Nc1cccc2ccccc12
inactive: [1] -27.4% | [2] 16.4% | [3] 20.3% | [4] -25.9% | [5] 27.9% | [6] -9.75%

[Mn+2].[Mn+2].c1ccc2c(c1)-c1nc-2nc2[n-]c(nc3nc(nc4[n-]c(n1)c1ccccc41)-c1ccccc1-3)c1cc3c4nc5nc(nc6[n-]c(nc7nc(nc([n-]4)c3cc21)-c1ccccc1-7)c1ccccc61)-c1ccccc1-5
inactive: [1] 15.4% | [2] -0.9% | [3] -8.75% | [4] -21.2% | [5] 0.4% | [6] 21.8%

CCOC(=O)C(/C=C/c1cc(C)c(C)c(C)c1)(NC=O)C(=O)OCC
inactive: [1] -3.25% | [2] 2.55% | [3] 9.6% | [4] 5.75% | [5] 12.1% | [6] -1.3%

CCC1=C/C(=N/O)C(C)=CC1(C)C(Cl)(Cl)Cl (stereo unspecified)
inactive: [1] 25.7% | [2] 7.65% | [3] 10% | [4] 17.2% | [5] 17.9% | [6] 48.5%

CC(=O)NNc1nc(C)c(C(/C=C/c2ccc([N+](=O)[O-])cc2)=N/NC(N)=S)s1
inactive: [1] -8.6% | [2] -2.25% | [3] -10% | [4] -12.4% | [5] -7.2% | [6] 6.7%

CC(=O)OCCOCNC(=S)N/N=C(\C)c1cccs1
inactive: [1] 10.3% | [2] -13.6% | [3] 4.8% | [4] 34.1% | [5] 4.3% | [6] -8.95%

NC(=S)c1ccccc1N=Cc1cccs1
inactive: [1] 26.8% | [2] 16.1% | [3] 14.2% | [4] -7.7% | [5] 53.6% | [6] 41.5%

N#CC1CCCC(CBr)C1 (stereo unspecified)
inactive: [1] -24.9% | [2] -43% | [3] -20.5% | [4] -23.7% | [5] -9.05% | [6] -26.7%

COc1ccc(C(C#N)C(=O)C(=O)Nc2ccc(C)cc2C)cc1OC (stereo unspecified)
inactive: [1] -30.6% | [2] 19.6% | [3] 42% | [4] -22.9% | [5] 48.2% | [6] 28.8%

COc1ccc(S(=O)(=O)O)cc1NS(=O)(=O)c1ccc(C)cc1
inactive: [1] -1.05% | [2] 18.9% | [3] 15.9% | [4] -12.2% | [5] 0.05% | [6] -2.1%

— PubChem BioAssay (NCI)
